The values that follow come from the OligoGym collection.
Further: reference of the scale not given here.

One test has as its target SLC50A1. Nature of the test: pooled miR-30 sensor sort-seq; sequence = guide strand. As to conditions: shRNA.
Turning to TCTGACGTTGTCCACACTCCGG, the sensor-assay potency score (higher = more potent) is -1.36. The same measure, in the same setting: the same measure for TCTGAGTCGAAACCCATAGAGG: -1.58; for TATAGGGATCTCTGAGTCGAAA: -1.32; for TAGTTTGAATCACCTTAGCCAA: -1.16. Consider TTATCCTCAAAGTCATCTCTTG, for which the sensor-assay potency score (higher = more potent) is -0.683. Still for that read-out and setting: the figure for TTCCTGTCTTGCTCCTGGGGGT is -0.7; for TTGGACACCATGATATAGGGAT it is 0.348; for ATATAGGGATCTCTGAGTCGAA it is -0.899. On the same count and under the same terms, the same measure for TTAGTTTGAATCACCTTAGCCA: 0.6. In turn, TTGATTTAGTTTGAATCACCTT showed a sensor-assay potency score (higher = more potent) of -0.06.

Regarding TGATTTAGTTTGAATCACCTTA, the sensor-assay potency score (higher = more potent) was 0.457.

In the next test the target is SLC5A9. Described as above. To be noted: shRNA.
In turn, TAGTCCATTGTCTAAGAGCTTT yielded a sensor-assay potency score (higher = more potent) of -1.07. Still for that read-out and setting: the same measure for TTAGAGAGTAGGAAGAGGCAGA: 0.115. TGGTCTGTGCACCAACACCAGG registered a sensor-assay potency score (higher = more potent) of -1.88.

TGTTGGAACATCCCACTCGGGC: the sensor-assay potency score (higher = more potent) is -1.24. As to TTGTTTAATCTGTCTACACTGA, the sensor-assay potency score (higher = more potent) is -0.279.

As for TTAACAAGTCATGTCTCTCCAA, the sensor-assay potency score (higher = more potent) is -0.0979. As to AGGAACACCACAAACACTCTGC, the sensor-assay potency score (higher = more potent) is -0.94. Still for that read-out and setting: the figure for TAGGCGTGCAGACCAACTCTGG is -1.48. On the same count and under the same terms, the same measure for TTGTCTAAGAGCTTTCTGCCCA: -0.317; for TAACAAGTCATGTCTCTCCAAC: -0.907. Same read-out and setting: the figure for TTCTACTCTCAAGACACACATT is -0.868. TTCTTTGGCAGACATCAGGGTC registered a sensor-assay potency score (higher = more potent) of -0.689.

A further test addresses SLC6A11. The description is as above. As to conditions: shRNA.
Consider TTCTGCAGAGACACATGGCTGT, for which the sensor-assay potency score (higher = more potent) amounted to 0.541. Still for that read-out and setting: the same measure for TTATCATAGAACCGGTTGCTTC: -1.38. Same read-out and setting: the figure for TTAACTGTCACCATCCGTGGGC is 0.397.

Take TACAAGTAGAACTTGATGCCCT: the sensor-assay potency score (higher = more potent) is 0.00476. Same read-out and setting: the same measure for TAGAACTTGATGCCCTCTGAGG: -1.22; for TAGGAGATAACAGACAAGGCTA: 0.294. Still for that read-out and setting: the same measure for TTCACTTGTGAACTGCCCCAGA: -0.108; for TCAATGTTATCATAGAACCGGT: -0.663.

With TCATTAACTGTCACCATCCGTG, the sensor-assay potency score (higher = more potent) is -0.565. Turning to TAGGAGAAAAAGATCTGCGTTC, the sensor-assay potency score (higher = more potent) was -0.00212. Same read-out and setting: the same measure for TTCAATGTTATCATAGAACCGG: -0.488; for ATAATTGTTATAACTTCCCAGA: -0.808.

Another test has as its target SLC6A17. The test is described as above. To be noted: shRNA.
On to TTGTAGGACACGGAGAGGGTGT, for which the sensor-assay potency score (higher = more potent) was -0.674. On the same count and under the same terms, the figure for TTGTCCTGCTTATTGTAGCTGG is -0.728; for ATATATAGTGCCACACACCGAT it is 0.0995; for TAGTGCCACACACCGATGCTGC it is -1.34. Consider TTTCTCAGCATTCTCGACCACA, for which the sensor-assay potency score (higher = more potent) is -0.65.
